We go through 40 sequences from the supplement of paper PMC6555819.

The test system of one assay is PPARg:RXRa (NR concentration 180 nM, RXRa partner concentration 90 nM). Nature of the assay: PBM binding z-score (relative to random genomic background probes); higher = stronger binding; sequences stand for … in GC…GCGATTGACAGCGTAGAATGAAGG
The method in brief:
(§1)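 Ligand-free nuclear receptor dimers were bound for 1 h to custom Agilent 4×180K protein-binding microarrays. Detection used antibodies against each partner (one per run). Binding z-scores rest on regression-normalized fluorescence, with random background probes as the reference.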
AAATGTAGGTTATCGGGTCATTCAGTTTGCGCAT yielded a PBM binding z-score of 7.59.
The same measure, in the same setting: to TCTTGTAGATCAACAGGAGGTAAAGAAAGATCGA belongs 0.106; to CCTTACGGGTCACGAGGTTATGGCACGACGAGCG, 7.08; to CCTCGGAGGACAGAAGATCAGAGCTGTCCGCTTT, -0.0907.
Same read-out and setting: to TTACCAAGGCGAGCTGAGGTCGTTGATCCAACTC belongs -0.35; to TCTAGTAGATCAGCAGGTTAAGAAAGCTGGCCAA, -0.257; to GCGACTGGGGCATCAGCAGGTTACGATAACTTAA, 1.05.
The same measure, in the same setting: with CGAACTAGGTCATCCAGGACAGTAAATACATTGA the figure was 7.87; with ACTATTAGTTGAGACGAAGGCAACCGATAGGTTG, 0.452; with TCGAGTTGGTTAGTCGGGGCATTCAGCCAACATA, -0.686.
In the case of TAGCCTAGGTCATTCAGGGGCCTGTATAGAAAGC, the PBM binding z-score was 2.01.
On the same count and under the same terms, with TAGCCAAGGTCATGGGCCAGTATACCACGCGAAC the figure was 5.96; with TCTAGTTGGGCACGGAGGTCACACACGACGGGTA, 2.82.
Still for that read-out and setting: with ATCTCTAGGTAAAGTACAGTGAAAGATCGATAGA the figure was 0.761.
For the sequence GTACCAAGATGAATAGGTCGTTGATGAGTAGGCG, the PBM binding z-score turned out to be 0.526.
On the same count and under the same terms, to CGAACTAGGTCCGAACAGGACAGTGAAGGATGAT belongs 0.576; to CTCGAAAGGTCGTTCTCAGGTGAGTATACCAAAC, 1.99.
The same measure, in the same setting: with CAAACTAAGTCAAGGTCAAAGTCGGTTTGTGCCA the figure was 2.82; with GTTGCTAGGTCAGGTTGGTCAGCTAACGGGTACG, 0.88; with CCAACGAGGGCATGAGTTGATAGCAAATGCCGAT, 1.05.
The same measure, in the same setting: to TCTTGTAGATCGGCAGGTTAAGAAAGCTGGCCAA belongs -0.656.
As for TCGAGTAGGTTAGGGGCATTCAAAATGGCGTCGA, the PBM binding z-score turned out to be 1.
On the same count and under the same terms, to TAGCCTAGGTCATTCAGGGGCCAGTCTAGAAAGC belongs 1.75; to TCTCCTAGGTCAGTTGGTCAGCTAACGAGCTGCC, 0.491; to ATCGAAAGGTCGTGAGGTGAGTGTACAGAAAGGC, 3.61.
The same measure, in the same setting: to CGTCAAAGTTCAAGGTAACGGAACAGAAAGCAGC belongs 4.57; to ACTATTAGTTGAGACGAGGGCAAACGATAGGTTG, 0.773; to TCGAGTAGGTTAGGGGCTTTCAGAATGGCGTCGA, 0.208.
The sequence CGAGCTAGGTCAAGGACAGTGAATCTCCGCACGC had a PBM binding z-score of 2.07.
On the same count and under the same terms, to ATCTCTAGGTAAGAAGTTCAGTGAAAGAGAGGAC belongs 1; to TTACCAAGGGGAGCTGAGGTCGTTGATCCAACTC, -0.207.
The same measure, in the same setting: to ACAGACAGTTGAGTGAAGGTAACTCAGCTGGACG belongs 0.557; to TCTCGGAGGACACGTAAGGTCAGAGCTCGACATC, 0.563.
Still for that read-out and setting: with ATCTCTAGGTAACAAGTTAAGTGAAAGAGAGGAC the figure was 2.23.
Take CTCGAAAAGTCGTGCTCAGGTGAGTATACCAAAC: the PBM binding z-score is -0.24.
Same read-out and setting: to TGAATGAGGTTATAAGCTCAGGGAACGTTGCAAA belongs 0.877; to AGAATGAGGTTATAAAGATCAGGGAATTGCGGTC, 1.58; to CAAACTAGGTCACCGGAAGGTCAACGTCCGCATG, 9.54.
Sequence ATAGGTAGGTTAGCTGGGGTCATTCAGACTAGGC yielded a PBM binding z-score of 2.59.
The same measure, in the same setting: with TCTATTAGTTGACTAGGGCAACCGAAACAGCGGA the figure was 0.971.

A further assay relates to PPARg:RXRa 270nM:90nM, anti-RXR (NR concentration 270 nM, RXRa partner concentration 90 nM). The assay is described as above. The method in brief:
as §1
As to AAATGTAGGTTATCGGGTCATTCAGTTTGCGCAT, the PBM binding z-score amounted to 6.43.
Same read-out and setting: to TCTTGTAGATCAACAGGAGGTAAAGAAAGATCGA belongs 1.19.
On the same count and under the same terms, with CCTTACGGGTCACGAGGTTATGGCACGACGAGCG the figure was 6.31.
The sequence CCTCGGAGGACAGAAGATCAGAGCTGTCCGCTTT came in with a PBM binding z-score of -0.214.
The same measure, in the same setting: with TTACCAAGGCGAGCTGAGGTCGTTGATCCAACTC the figure was 0.0213.
TCTAGTAGATCAGCAGGTTAAGAAAGCTGGCCAA came in with a PBM binding z-score of 1.37.
With GCGACTGGGGCATCAGCAGGTTACGATAACTTAA, the PBM binding z-score worked out at 0.876.
Consider CGAACTAGGTCATCCAGGACAGTAAATACATTGA, for which the PBM binding z-score was 6.33.
For the sequence ACTATTAGTTGAGACGAAGGCAACCGATAGGTTG, the PBM binding z-score was -0.4.
Sequence TCGAGTTGGTTAGTCGGGGCATTCAGCCAACATA came in with a PBM binding z-score of 0.5.
As to TAGCCTAGGTCATTCAGGGGCCTGTATAGAAAGC, the PBM binding z-score was 2.08.
Same read-out and setting: to TAGCCAAGGTCATGGGCCAGTATACCACGCGAAC belongs 6; to TCTAGTTGGGCACGGAGGTCACACACGACGGGTA, 3.41; to ATCTCTAGGTAAAGTACAGTGAAAGATCGATAGA, 0.842.
Still for that read-out and setting: to GTACCAAGATGAATAGGTCGTTGATGAGTAGGCG belongs -0.163; to CGAACTAGGTCCGAACAGGACAGTGAAGGATGAT, -0.558.
CTCGAAAGGTCGTTCTCAGGTGAGTATACCAAAC: the PBM binding z-score came out at 3.08.
Same read-out and setting: to CAAACTAAGTCAAGGTCAAAGTCGGTTTGTGCCA belongs 3.64.
Consider GTTGCTAGGTCAGGTTGGTCAGCTAACGGGTACG, for which the PBM binding z-score was 1.31.
As for CCAACGAGGGCATGAGTTGATAGCAAATGCCGAT, the PBM binding z-score was found to be 0.858.
Consider TCTTGTAGATCGGCAGGTTAAGAAAGCTGGCCAA, for which the PBM binding z-score is 1.28.
The same measure, in the same setting: with TCGAGTAGGTTAGGGGCATTCAAAATGGCGTCGA the figure was 1.98; with TAGCCTAGGTCATTCAGGGGCCAGTCTAGAAAGC, 2.25.
On the same count and under the same terms, with TCTCCTAGGTCAGTTGGTCAGCTAACGAGCTGCC the figure was 2.47.
On the same count and under the same terms, to ATCGAAAGGTCGTGAGGTGAGTGTACAGAAAGGC belongs 4.47.
For the sequence CGTCAAAGTTCAAGGTAACGGAACAGAAAGCAGC, the PBM binding z-score came to 5.32.
For ACTATTAGTTGAGACGAGGGCAAACGATAGGTTG, the PBM binding z-score came to 0.206.
Same read-out and setting: with TCGAGTAGGTTAGGGGCTTTCAGAATGGCGTCGA the figure was 1.76; with CGAGCTAGGTCAAGGACAGTGAATCTCCGCACGC, 2.14; with ATCTCTAGGTAAGAAGTTCAGTGAAAGAGAGGAC, 2.09.
Still for that read-out and setting: to TTACCAAGGGGAGCTGAGGTCGTTGATCCAACTC belongs 0.37.
Same read-out and setting: to ACAGACAGTTGAGTGAAGGTAACTCAGCTGGACG belongs -0.26.
TCTCGGAGGACACGTAAGGTCAGAGCTCGACATC: the PBM binding z-score was determined as 1.42.
ATCTCTAGGTAACAAGTTAAGTGAAAGAGAGGAC: the PBM binding z-score stood at 3.1.
With CTCGAAAAGTCGTGCTCAGGTGAGTATACCAAAC, the PBM binding z-score was -0.203.
The same measure, in the same setting: to TGAATGAGGTTATAAGCTCAGGGAACGTTGCAAA belongs 2.07; to AGAATGAGGTTATAAAGATCAGGGAATTGCGGTC, 2; to CAAACTAGGTCACCGGAAGGTCAACGTCCGCATG, 8.04.
As to ATAGGTAGGTTAGCTGGGGTCATTCAGACTAGGC, the PBM binding z-score was 3.65.
Still for that read-out and setting: to TCTATTAGTTGACTAGGGCAACCGAAACAGCGGA belongs 2.37.
